# Screening data (PubChem BioAssay)
# PKM2 act = PKM2 (human) enzyme activation; P14618; purified PKM2, Kinase-Glo ATP luminescence, activation; response scale: 0% is enzyme alone, no compound; Potency, µM (highest dose often 57.5 µM), for inactives: at the top dose activation, usual class: activators; 260,000 compounds, 0.34% hits; AID 1631; also: potency is read from the fitted curve at half-maximal effect; nearly all actives have a fitted effect of over 55% in size
# Target sequence (P14618 whole entry, looked up): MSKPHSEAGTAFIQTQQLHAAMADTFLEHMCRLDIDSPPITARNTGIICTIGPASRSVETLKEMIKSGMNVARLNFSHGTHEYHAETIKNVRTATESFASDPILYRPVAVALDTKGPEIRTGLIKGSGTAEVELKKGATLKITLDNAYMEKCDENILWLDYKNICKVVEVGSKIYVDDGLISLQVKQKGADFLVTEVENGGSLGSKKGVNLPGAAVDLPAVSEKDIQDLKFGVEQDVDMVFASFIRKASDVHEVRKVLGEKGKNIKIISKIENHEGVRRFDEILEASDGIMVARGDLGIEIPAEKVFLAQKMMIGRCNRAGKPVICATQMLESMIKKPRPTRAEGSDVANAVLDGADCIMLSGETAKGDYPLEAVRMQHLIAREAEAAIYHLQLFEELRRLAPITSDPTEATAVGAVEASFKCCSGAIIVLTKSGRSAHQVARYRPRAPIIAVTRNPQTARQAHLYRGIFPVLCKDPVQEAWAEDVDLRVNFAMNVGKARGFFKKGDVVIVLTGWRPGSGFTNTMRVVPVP
#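 Purified hPK-M2 (>95%) run at intermediate activity with 0.1 mM ADP and 0.5 mM PEP in 50 mM imidazole pH 7.2, KCl, MgCl2; 1 h room temperature. ATP formed read by Kinase-Glo luminescence; normalized to uninhibited and no-enzyme controls.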
# VP16 counter = Gal4-VP16 reporter inhibition counter-screen. Drosophila S2 Gal4-VP16 UAS-luciferase, luminescence, 20 h. Potency, µM (titrated, usually from 53.6 µM), for the others: top-dose activity, negative = inhibition, most hits filed as inhibitors. 310,000 compounds, 3.5% hits;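 also: Gal4-VP16 expression switched on by copper sulfate through the metallothionein promoter; potency is read from the fitted curve at half-maximal effect; nearly all actives have a fitted effect of over 50% in size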
# Six1-Eya2 blk = inhibitors of human Six1/Eya2 interaction; 360,000 compounds, 0.56% hits; activity change, % (test concentration not listed); AlphaScreen GST-Six1/His-Eya2 binding, biochemical; hits give low values; in the data active = activity change below about -65%; inconclusive = mostly about -30% to -63%
#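 Homogeneous AlphaScreen proximity assay pairing GST-Six1 with His-tagged Eya2 (added as 5X mix: 250 nM and 500 nM) in 50 mM Tris pH 8.0, 300 mM NaCl, 1 mM TCEP. Glutathione donor and nickel acceptor beads; 1 h, 37 °C, dark.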
# RORg inh = ROR gamma (mouse) transcription inhibition | P51450 | Drosophila S2 Gal4-RORgamma UAS-luciferase reporter, 20 h | Potency, µM (titrated, usually from 53.6 µM), inactives show at the highest dose activity change, negative = inhibition, usual class: inhibitors | 310,000 compounds, 5.4% hits; also: potency is read from the fitted curve at half-maximal effect; nearly all actives have a fitted effect of over 60% in size
#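 Drosophila S2 cells stably expressing Gal4-DBD/mouse RORγ fusion under metallothionein promoter plus UAS-luciferase; compound 1 h, then 700 uM CuSO4 induction for 20 h at ambient temperature; inhibition read as reduced luminescence.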
# CtBP-E1A blk = inhibitors of CtBP/E1A interaction; AID 651724; 340,000 compounds, 0.49% hits; activity change, % (concentration not given with the values); AlphaScreen GST-E1A/His-CtBP binding, 1536-well; hits give low values; in the data active = activity change below about -65%; inconclusive = mostly about -30% to -63%
#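 AlphaScreen with 125 nM GST-E1A and 125 nM His-CtBP (5X stocks) in Tris pH 8.0, 300 mM NaCl, BSA, Tween 20, TCEP. Compounds preincubated 2 h at 37 deg C, then glutathione donor/nickel acceptor beads added for 1 h at 37 deg C in dark.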
# * hit, by the source's call; ? = inconclusive; . = no result given; ! = a repeat was not active; [ ] = another dose, or the depositor's remark. Hits are enriched below; roughly 5.6% of the tested compounds scored in any of these assays. Unless noted, calls follow the shape of the dose curve; as a rule, active = well fitted curve in the direction sought with a large enough effect; inconclusive = small, poorly fitted or top-dose-only effect, or another doubt; inactive = no such curve, though single readings can be large; an effect the other way counts as inactive or inconclusive. % is scaled to controls: 0 for no effect and ±100 for the full control effect.
SMILES,PKM2 act,VP16 counter,Six1-Eya2 blk,RORg inh,CtBP-E1A blk
COCC(=O)N(Cc1nc2ccccc2c(=O)[nH]1)Cc1cccs1,8%,-1%[0.365 µM],5,?,3
Cc1cccc(NC(=O)CSc2nnc(-c3n[nH]c4ccccc34)o2)c1,14%,-13%,-13,27%,2
CSc1nc2ccc3nc(NC(=O)c4cccs4)sc3c2s1,2%,-4%,6,6.3µM*,6
Cc1cc(C)c2sc(NNC(=O)C3COc4ccccc4O3)nc2c1 (stereo unspecified),-7%,18µM*,-6,2.8µM*,0
O=C(N/N=C/C=C/c1ccc([N+](=O)[O-])cc1)C1COc2ccccc2O1 (stereo unspecified),-10%,11µM*,-19,10µM*,-20
C[C@@H](C(=O)N[C@@H](CO)Cc1ccccc1)[C@H]1C[C@]1(C)[C@H](NC(=O)OCc1ccccc1)c1ccccc1,2%,13%,.,-2%,.
CN(C)c1ccc(C=C(C#N)C(=O)c2ccccc2)cc1Br,.,.,2,.,8
CCOC(=O)Oc1c(OC)cc(C(=O)O[C@H]2C[C@H]3CN4CCc5c([nH]c6cc(OC)ccc56)[C@@H]4C[C@H]3[C@@H](C(=O)OC)[C@@H]2OC)cc1OC,.,-5%[17 µM],.,1%[2.98 µM],.
COCC(Cc1ccccc1)NC(=O)Cn1cc(C)c(=O)[nH]c1=O (stereo unspecified),.,.,0,.,4
C/C(=N\NC(=O)c1ccccc1O)c1cccs1,-43%,?,7,?,1
Cc1nc(SCc2ccccc2)c2ccsc2n1,16µM*,?,25,28%,4
COc1ccc(CNc2ncnc3sccc23)cc1,1%,?,0,?,-10
CC(C)(C)c1ccc(-c2noc(CCC(=O)NCc3ccco3)n2)cc1,1%,4µM*,-12,0.32µM*,-12
c1ccc(-c2cnc(-c3cccnc3)o2)cc1,4%,-1%,1,?,5
CCN(C(=O)c1ccc(S(=O)(=O)N(C)C)cc1)C(C)C(=O)Nc1ccc(C)cc1 (stereo unspecified),.,-4%,16,13%,2
CCCC(C(=O)NC1=NCCS1)c1ccccc1 (stereo unspecified),-4%,?,7,11µM*,0
CCOC(=O)CSc1nc2c(sc3ccc([N+](=O)[O-])cc32)c(=O)n1Cc1ccco1,?,5.6µM*,-21,8.9µM*,-14
Cc1cc(C)n(CCNS(=O)(=O)c2ccccc2)n1,-8%,8%,9,-9%,1
O=C(NNC(=S)NC(=O)c1cccs1)c1ccc(O)cc1,.,11µM*,-5,7.9µM*,-17
COc1ccc(C(N)c2csc(Nc3ncccn3)n2)cc1 (stereo unspecified),.,.,-85*,.,-83*
Nc1nc(-c2ccccn2)nc(N)c1Cc1c(F)cccc1Cl,4%,11µM*,-79*,2.8µM*,-92*
Oc1ccc(Cl)c2cccnc12,.,3.2µM*!,-91*,1.8µM*,-95*
CCC/C=C1\CCCOC(C(=O)NCc2ccccc2)(C(F)(F)F)C1 (stereo unspecified),.,-19%,.,-36%,.
N/C(=N\OC(=O)c1cccc(F)c1)c1ccccn1,.,?,-4,?,.
Cc1cc(=O)oc2cc(Oc3ccc([N+](=O)[O-])cc3[N+](=O)[O-])ccc12,-9%,-80%,0,11µM*,-2
SMILES,PKM2 act,VP16 counter,Six1-Eya2 blk,RORg inh,CtBP-E1A blk
O=C(O)c1ccc(N/N=C/c2ccc(-c3ccc(Br)cc3)o2)cc1,1%,-4%,6,?,10
CCN(CC)CCn1c(=S)[nH]c2ccc(Br)cc2c1=O,-10%,13µM*,-2,11µM*,-8
O=C(CCl)N1N=C(c2cccs2)CC1c1ccco1 (stereo unspecified),16%,?,1,11µM*,4
O=C(CN1CCOCC1)NNC(=S)Nc1ccccc1,4%,1.3µM*,-13,29%,.
Cc1cccc(C(=O)NNC2=C(C(=O)C(F)(F)F)CCC2)c1O,2%,10µM*,-2,6.3µM*,-25
CC(C)c1nc2sc3c(SCC(=O)NCc4ccco4)ncnc3c2c2c1CCC2,35µM*,-17%,-26,-3%,-25
Cc1cc2c(N=O)c(NO)ccc2[nH]1,0%,3.2µM*,-3,5µM*,-11
CC(C)(C)c1csc(NC(=O)C2COc3ccccc3O2)n1 (stereo unspecified),-22%,?,-4,?,2
CC1CCCCN1S(=O)(=O)c1ccc(C(=O)Nc2nnc(C3CC3)o2)cc1 (stereo unspecified),2%,0.32µM*,-15,0.13µM*,?
Cc1cccc(NC(=S)N2CCN(c3cc(C)ccc3C)CC2)c1,6%,5.6µM*,-7,4µM*,1
COc1ccc2nc(/N=C\N(C)C)sc2c1,0%,-6%,3,-4%,0
Cc1ccc2c(c1)c(-c1ccccc1)nc1nnnn12,3%,1%,-1,4%,1
CCN(CC(=O)NC1CCS(=O)(=O)C1)Cc1nc2c(Br)cc(Br)cc2c(=O)[nH]1 (stereo unspecified),-1%,-16%,1,-36%,0
Cn1c(CCNC(=O)c2ccco2)nc2cc(NS(=O)(=O)c3ccccc3)ccc21,3.2µM*,2%,-2,19%,-9
Cc1cc(C(=O)CN2CCC(C)CC2)c(C)n1-c1ccccc1F,-1%,4.5µM*,-13,5.6µM*,-11
COc1cccc(NC(=S)Nc2cccnc2)c1,1%,-11%,-3,?,9
CC1CCc2c(sc3ncnc(SCC(=O)c4ccccc4)c23)C1 (stereo unspecified),-10%,-4%,0,28%,8
COc1ccc(NC(=S)Nc2ccccn2)c(OC)c1,-4%,-3%[0.365 µM],-7,1.3µM*,-11
COC(=O)C1=C(C(=O)OC)[C@]2([C@@H]3CC=CCN[C@@H](Cc4ccccc4)C(=O)N3Cc3ccccc3)C=C[C@H]1O2,.,.,-14,.,-13
O=c1ccc(-c2ccccc2)no1,-1%,3%,-4,18%,.
CCN(C(=S)NC(=O)c1ccccc1Br)C1CCCCC1,-8%,2.8µM*,1,1µM*,5
CCn1c(-c2ccccc2)c(C(=O)CCl)c2ccccc21,-2%,?,1,11µM*,.
Cc1ccnc(NC(=O)C2CC(=O)N(c3ccc4c(c3)OCCO4)C2)c1 (stereo unspecified),-6%,?,-12,7.9µM*,-15
Cc1cccc(NC(=S)N2CCCCCC2)c1C,-2%,?,0,?,5
O=c1c(O)cc(C2Oc3cc(O)cc(O)c3CC2O)cc2c(C3Oc4cc(O)cc(O)c4CC3O)cc(O)c(O)c12 (stereo unspecified),.,-27%,.,-7%,.
O=C(NCC1CCCO1)c1cccc(S(=O)(=O)Nc2ccc(F)cc2)c1 (stereo unspecified),.,.,0,.,0
CCOc1ccc(C(=S)NC2CCCCC2)cc1OCC,-26%,.,-2,.,-13
Cc1ccc(/C=N/n2c(-c3ccco3)n[nH]c2=S)cc1,0%,?,-24,7.1µM*,-14
COc1ccc(Cc2[nH]n3c(=O)cc(C)nc3c2-c2ccccc2)cc1,3%,?,9,11µM*,4
CCOC(=O)c1ccc(NC(=O)c2ccc3c(c2)C(=O)N(Cc2cccnc2)C3=O)cc1,1%,11µM*,-8,-52%,-9
